# Measurements: PubChem BioAssay (Tox21)
# Where “and” joins values, the source holds several entries; their conditions need not be identical. Identical values can stand only once. Results filed as inconclusive are left out. Where a call stands in place of a potency, no number is given. The source holds several records for some structures; these can differ, active in one and inactive in another. Calls of active or inactive are those of the source. Unless noted, the call rests on the fitted dose curve; in most records, active means well fitted curve in the direction sought with a large enough effect in the repeat runs; inconclusive means weak or mixed curves; inactive means no such curve, though single readings can be large; an effect the other way counts as inactive or inconclusive.
# Tests used:
# [1] = qHTS assay to identify small molecule agonists of the hypoxia (HIF-1) signaling pathway - cell viability counter screen (AID 1224844; calls by dose curve; further: nearly all actives have a fitted effect of over 50% in size; further: potency means the concentration at half of the fitted maximal effect)
# Outline: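 HRE-bla ME-180; 0.5% dFBS; cpd 17 h, 37C, 5% CO2; CellTiter-Glo lum., 30 min RT, post-FRET read, same wells.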
# [2] = qHTS assay to identify small molecule agonists of H2AX (AID 1224845; active means well fitted activation curve with a large enough effect in the signal ratio in the repeat runs, not every such curve was filed as active; the % refers to the signal ratio; further: potency means the concentration at half of the fitted maximal effect)
# Outline: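 Wild-type CHO-K1 cells, plated overnight, exposed 3hr at 37C to 15 concentrations (0.76% DMSO final). Lysed, then HTRF anti-pH2AX (S139) cryptate and anti-H2AX-d2 antibodies, 24 hr room temperature; 665/620 nm emission read.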
# [3] = qHTS assay to identify small molecule agonists of the hypoxia (HIF-1) signaling pathway (AID 1224846; active means well fitted activation curve with a large enough effect in the signal ratio in the repeat runs, not every such curve was filed as active; the % refers to the signal ratio)
# Outline: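 Reporter induction in HRE-bla ME-180 cells is taken as agonism: cells sit 5 hrs after plating, receive compounds or DMSO only, incubate 17 hrs at 37C under 5% CO2, and are loaded with CCF4-AM for beta-lactamase FRET measurement.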
# [4] = qHTS assay to identify small molecule agonists of H2AX - cell viability counter screen (AID 1224847; calls by dose curve; further: top concentration of the series differs between compounds; nearly all actives have a fitted effect of over 30% in size)
# Outline: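 Cells plated first: CHO-K1, 1000 per well in 10% FBS medium, incubated overnight at 37C. Then 15-point compound titration added (final DMSO 0.76%) for 3 hr. Finally CellTiter-Glo added and luminescence read.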
# [5] = qHTS RealTime-Glo MT Cell Viability Assay in HepG2 cells - 24 hour (AID 1224867); further: nearly all actives have a fitted effect of over 50% in size
# Outline: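 HepG2 suspension premixed with RealTime-Glo reagents is plated at 600 cells per well and left 5 h at 37 C/5% CO2. Compounds in DMSO then go in, and bioluminescence reflecting viable cell number is recorded over 40 h.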
# [6] = qHTS RealTime-Glo MT Cell Viability Assay in HEK293 cells - 32 hour (AID 1224868); further: top concentration of the series differs between compounds; nearly all actives have a fitted effect of over 50% in size
# Outline: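 Reads taken at 0, 8, 16, 24, 32 and 40 h from the same wells. HEK293 cells (600/well) carried RealTime-Glo reagents from seeding, with compound added after a 5 h settle at 37 C.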
# [7] = A CellTox Green Cytotoxicity Assay to monitor cytotoxicity in HEK293 cells - 0 hour (AID 1224869); further: nearly all actives have a fitted effect of over 50% in size
# Outline: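 Tox21 screen in HEK293: membrane-impermeant cyanine dye fluoresces on binding dead-cell DNA; compound pinned 5 h post-seeding, plates held at 37 C, signal read repeatedly through 40 h.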
# [8] = qHTS assay to identify small molecule antagonists of the estrogen related receptor (ERR) signaling pathway from Tox21 library (AID 1224848); further: nearly all actives have a fitted effect of over 50% in size
# Outline: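 Compounds dissolved in DMSO are pin-transferred onto ERR reporter cells (2,000 per well) that have settled for 6 h at 37 C. Plates then incubate 18 h at 37 C before ONE-Glo luciferase reagent and a luminescence read 30 min later.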
# [9] = qHTS assay to identify small molecule agonists of the estrogen related receptor (ERR) signaling pathway from Tox21 library (AID 1224849; calls by dose curve; further: nearly all actives have a fitted effect of over 15% in size); conditions: ERR reporter cell line, ONE-Glo luciferase, 18 h
# Outline: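 Tox21 compounds tested for ERR agonism in an NTP reporter cell line: 18 h treatment at 37 C, then ONE-Glo luminescence.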
# [10] = qHTS RealTime-Glo MT Cell Viability Assay in HepG2 cells - 40 hour (AID 1224870); further: nearly all actives have a fitted effect of over 50% in size
# Outline: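 HepG2 cells (600/well) mixed with RealTime-Glo MT reagent, settled 5 h at 37 C/5% CO2 before compound addition. Nonlytic NanoLuc luminescence from viable-cell prosubstrate reduction read repeatedly during 40 h treatment at 37 C.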
Compound,Potency [1],Potency [2],outcome [3],Potency [4],Potency [5],Potency [6],Potency [7],Potency [8],"activity change, positive = activation ([9]; at 92.4 µM (top of the series))",Potency [10],"activity change, positive = activation ([9]; at 42.5 µM (top of the series))"
CCC(=O)O[C@H]1[C@H](O[C@@H]2[C@@H](C)[C@H](O[C@H]3C[C@@](C)(OC)[C@@H](O)[C@H](C)O3)[C@@H](C)C(=O)O[C@H](CC)[C@@](C)(O)[C@H](O)[C@@H](C)C(=O)[C@H](C)C[C@@]2(C)O)O[C@H](C)C[C@@H]1N(C)C,25.8 µM (active) and inactive,inactive,inactive,inactive,inactive,inactive,inactive,–,–,–,–
COCCOCCOCCO,inactive,inactive,inactive,inactive,inactive,inactive,inactive,inactive,3.34% (inactive) and 5.65% (inactive),inactive,–
O=C(O)c1cc(=O)[nH]c(=O)[nH]1,inactive,inactive,inactive,inactive,inactive,inactive,inactive,inactive,2.48% (inactive),inactive,–
C=CCNCC=C,inactive,inactive,inactive,inactive,inactive,inactive,inactive,–,–,–,–
CC(=O)Oc1ccc(C(c2ccc(OC(C)=O)cc2)c2ccccn2)cc1,109 nM (active) and 756 nM (active),inactive,inactive,inactive,inactive,inactive,inactive,–,–,–,–
CCC(Cc1c(I)cc(I)c(N)c1I)C(=O)O (stereo unspecified),42.3 µM (active) and 15.1 µM (active),inactive,inactive,inactive,inactive,inactive,inactive,–,–,inactive,–
CCCCCCCCCCC(CO)CCCCCCCC (stereo unspecified),inactive,inactive,inactive,inactive,inactive,inactive,inactive,–,–,–,–
CN1CCOCC1,inactive,inactive,inactive,inactive,inactive,inactive,inactive,inactive,-10.1% (inactive) and 3.72% (inactive),inactive,–
CC(=O)[C@H]1CC[C@H]2[C@@H]3CC=C4C[C@@H](O)CC[C@]4(C)[C@H]3CC[C@]12C,inactive,inactive,inactive,inactive,inactive,inactive,inactive,inactive,-23.4% (inactive),–,-14.3% (inactive)
CC(C)=CCO,inactive,inactive,inactive,inactive,inactive,inactive,inactive,inactive,-0.501% (inactive),–,–
O=C(O)CCCC(=O)O,inactive,inactive,inactive,inactive,inactive,inactive,inactive,–,–,–,–
O=C1CCc2ccccc2O1,inactive,inactive,inactive,inactive,inactive,inactive,inactive,inactive,-2.99% (inactive) and -9.1% (inactive),inactive,–
Oc1c(Cl)ccc(Cl)c1Cl,inactive,inactive,inactive,inactive,inactive,inactive,inactive,inactive,1.41% (inactive) and -6.03% (inactive),–,–
O=C(O)CCCCCCCCCCCC(=O)O,48.2 µM (active) and inactive,111 µM (active) and inactive,inactive,inactive,inactive,inactive,inactive,inactive,-2.27% (inactive),–,–
OC[C@@H](O)[C@@H](O[C@@H]1O[C@H](CO)[C@H](O)[C@H](O)[C@H]1O)[C@H](O)[C@@H](O)CO,inactive,inactive,inactive,inactive,inactive,inactive,inactive,inactive,5.88% (inactive),–,4.37% (inactive)
CC1(C)O[C@@H]2C[C@H]3[C@@H]4C[C@H](F)C5=CC(=O)C=C[C@]5(C)[C@@]4(F)[C@@H](O)C[C@]3(C)[C@]2(C(=O)CO)O1,inactive,inactive,inactive,inactive,inactive,inactive,inactive,–,–,–,–
OCCNCCO,inactive,inactive,inactive,inactive,inactive,inactive,inactive,inactive,-2.22% (inactive) and 4.53% (inactive),inactive,–
C=CC(=O)OCCCC,inactive,inactive,inactive,inactive,inactive,inactive,inactive,inactive,7.41% (inactive) and 1.06% (inactive),–,–
Cc1ccc(N)c([N+](=O)[O-])c1,inactive,inactive,inactive,inactive,inactive,inactive,inactive,–,–,–,–
c1ccc2ncccc2c1,inactive,inactive,inactive,inactive,inactive,inactive,inactive,–,–,–,–
CCC/C=C/C=O,inactive,inactive,inactive,inactive,inactive,inactive,inactive,–,–,–,–
C=CCOC(=O)C(=C)C,inactive,inactive,inactive,inactive,inactive,inactive,inactive,inactive,-1.6% (inactive) and 1.74% (inactive),–,–
